For 28 compounds, outcome and AC50 results are on record in PubChem BioAssay (EPA / NIEHS).

The source made the active and inactive calls. The calls were made as follows: active = hit-call score of the fitted dose curve at least 0.9, where 1 is the maximum; inactive = score below 0.9.

One assay can be described thus: ATG_DR4_LXR_CIS: Attagene CIS-FACTORIAL HepG2 Assay for human Liver X Receptor (LXR), DR4 submotif (AID 2282929). To be noted: HepG2 Attagene DR4 cis-reporter, mRNA transcription; actives raise or lower the signal. An outline of the steps: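 Endogenous factor activity at a DR4 cis-element is read as reporter mRNA in transiently transfected HepG2 cells. Exposure lasts 24 h; transcripts are amplified, fluorescently labelled and sized by capillary electrophoresis, with DMSO as baseline.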
For `Nc1ccc(N=Nc2ccccc2)cc1`, the result was inactive.
Take `O=C(O)C1C2CCC(O2)C1C(=O)O` (stereo not drawn): the result was inactive.
Consider `O=C(Nc1ccccc1)c1ccccc1I`, for which the AC50 – broadly, the concentration at which the activity in the assay is half-maximal – is 157 µM (active).
As to `CC(O)CCO` (stereo not drawn), the compound was classed as inactive.
On to `CC(C)(C)OOC(C)(C)CCC(C)(C)OOC(C)(C)C`, for which the half-maximal activity concentration (AC50) was 100 µM (active).
`O=C(Oc1ccc(Br)cc1)N1CCN2CCC1CC2`: the call was inactive.
For `[O-][Cl+]O`, the compound was classed as inactive.
As for `Nc1ccc(Cl)cc1N`, the result was inactive.
For the compound `COc1cc(C=O)cc2c1[C@H](COC(N)=O)[C@]1(OC(C)=O)ON2C[C@H]2[C@@H]1N2C(C)=O`, the AC50 was 0.0512 µM (active).
`Nc1ccc([N+](=O)[O-])cc1`: the result was inactive.
For the compound `OCCCBr`, the compound was classed as inactive.
With `CNC(=O)Oc1cccc2c1OC(C)(C)C2`, the outcome was inactive.
Still for that read-out and setting: then `N#CC(Br)(Br)C(N)=O`, with “inactive”.
`Clc1ccc(C(c2ccc(Cl)cc2)C(Cl)Cl)cc1`: the AC50 was 17.1 µM (active).
For `Cc1ccc(N=C=O)cc1N=C=O`, the call was inactive.
`c1ccc2c(c1)-c1cccc3cccc-2c13`: the compound was called inactive.
Take `ClC1=C(Cl)C2(Cl)C3C(Cl)C=CC3C1(Cl)C2(Cl)Cl` (stereo not drawn): the AC50 was 40.1 µM (active).
Take `COC(=O)c1ccccc1N`: the compound was called inactive.
In the case of `c1ccc(NNc2ccccc2)cc1`, the AC50 was 100 µM (active).
Take `c1ccc(C2CO2)cc1` (stereo not drawn): the call was inactive.
Take `c1ccc2c(c1)oc1ccccc12`: the compound was called inactive.
Same read-out and setting: in the case of `O=Cc1ccco1` it was “inactive”.
Take `CCC(C)c1ccc(O)cc1` (stereo not drawn): the AC50 is 100 µM (active).
In the case of `CCOc1cccc(C2(N3CCN(c4ccccc4)CC3)CCC(C)CC2)c1` (stereo not drawn), the outcome was inactive.
With `COP(=S)(OC)SCN1C(=O)c2ccccc2C1=O`, the compound was classed as inactive.
With `[Cl-].[Cl-].[Hg+2]`, the AC50 was 33.4 µM (active).
For `CCN(CC)N=O`, the compound was classed as inactive.
For `O=C(N[C@H](c1ccccc1)[C@@H]1CN2CCC1CC2)c1c(Cl)ccc(C(F)(F)F)c1Cl`, the result was inactive.

Another assay can be described thus: ATG_AP_1_CIS: Attagene CIS-FACTORIAL HepG2 Assay for human Activator Protein 1 (AP-1) (AID 2282931). To be noted: HepG2 Attagene cis-factorial AP-1 reporter mRNA; actives raise or lower the signal. An outline of the steps:
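Fluorescence of labelled PCR fragments separated by capillary electrophoresis gives reporter mRNA levels. HepG2 with transfected cis-regulated reporter units, 24 h exposure; DMSO serves as baseline for bidirectional curve fits.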
As for `Nc1ccc(N=Nc2ccccc2)cc1`, the result was inactive.
For the compound `O=C(O)C1C2CCC(O2)C1C(=O)O` (stereo not drawn), the AC50 is 59 µM (active).
`O=C(Nc1ccccc1)c1ccccc1I`: the compound was classed as inactive.
For `CC(O)CCO` (stereo not drawn), the outcome was inactive.
With `CC(C)(C)OOC(C)(C)CCC(C)(C)OOC(C)(C)C`, the AC50 is 100 µM (active).
With `O=C(Oc1ccc(Br)cc1)N1CCN2CCC1CC2`, the compound was called inactive.
Same read-out and setting: in the case of `[O-][Cl+]O` it was “inactive”.
Regarding `Nc1ccc(Cl)cc1N`, the AC50 is 9.15 µM (active).
For `COc1cc(C=O)cc2c1[C@H](COC(N)=O)[C@]1(OC(C)=O)ON2C[C@H]2[C@@H]1N2C(C)=O`, the half-maximal activity concentration (AC50) is 61.4 µM (active).
With `Nc1ccc([N+](=O)[O-])cc1`, the result was inactive.
Consider `OCCCBr`, for which the result was inactive.
Regarding `CNC(=O)Oc1cccc2c1OC(C)(C)C2`, the compound was classed as inactive.
`N#CC(Br)(Br)C(N)=O`: the call was inactive.
As for `Clc1ccc(C(c2ccc(Cl)cc2)C(Cl)Cl)cc1`, the AC50 is 50.9 µM (active).
For the compound `Cc1ccc(N=C=O)cc1N=C=O`, the call was inactive.
The same measure, in the same setting: in the case of `c1ccc2c(c1)-c1cccc3cccc-2c13` it was “inactive”.
Take `ClC1=C(Cl)C2(Cl)C3C(Cl)C=CC3C1(Cl)C2(Cl)Cl` (stereo not drawn): the AC50 was 154 µM (active).
Turning to `COC(=O)c1ccccc1N`, the result was inactive.
Turning to `c1ccc(NNc2ccccc2)cc1`, the compound was classed as inactive.
Regarding `c1ccc(C2CO2)cc1` (stereo not drawn), the compound was classed as inactive.
Regarding `c1ccc2c(c1)oc1ccccc12`, the compound was classed as inactive.
In the case of `O=Cc1ccco1`, the call was inactive.
For the compound `CCC(C)c1ccc(O)cc1` (stereo not drawn), the AC50 was 69.8 µM (active).
In the case of `CCOc1cccc(C2(N3CCN(c4ccccc4)CC3)CCC(C)CC2)c1` (stereo not drawn), the call was inactive.
Same read-out and setting: then `COP(=S)(OC)SCN1C(=O)c2ccccc2C1=O`, with “inactive”.
Regarding `[Cl-].[Cl-].[Hg+2]`, the outcome was inactive.
Same read-out and setting: then `CCN(CC)N=O`, with “inactive”.
On to `O=C(N[C@H](c1ccccc1)[C@@H]1CN2CCC1CC2)c1c(Cl)ccc(C(F)(F)F)c1Cl`, for which the compound was called inactive.

A further assay is described as follows: ATG_AP_2_CIS: Attagene CIS-FACTORIAL HepG2 Assay for human Activator Protein 2 (AP-2) (AID 2282932). To be noted: HepG2 AP-2 cis-reporter, Attagene transcription factor profiling; actives raise or lower the signal. In a few lines:
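HepG2 cells were transiently transfected with multiple cis-promoter reporter transcription units and dosed for 24 h. Reporter mRNA was measured by RT-PCR with capillary electrophoresis fluorescence; bidirectional fits relative to DMSO baseline.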
Take `Nc1ccc([N+](=O)[O-])cc1`: the call was inactive.
Take `Clc1ccc(C(c2ccc(Cl)cc2)C(Cl)Cl)cc1`: the AC50 is 54.5 µM (active).
As for `CCC(C)c1ccc(O)cc1` (stereo not drawn), the compound was called inactive.
The same measure, in the same setting: then `O=C(N[C@H](c1ccccc1)[C@@H]1CN2CCC1CC2)c1c(Cl)ccc(C(F)(F)F)c1Cl`, with “inactive”.

The next assay in a line: ATG_BRE_CIS: Attagene CIS-FACTORIAL HepG2 Assay for human Bone Morphogenetic Protein (BMP) Response Element (BRE) (AID 2282933). Particulars: HepG2 BMP response element reporter, Attagene transcription factor profiling; actives raise or lower the signal. An outline of the steps:
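Fluorescence-labelled reporter cDNA fragments, separated by capillary electrophoresis, gave the signal for this component of a 52-readout multiplex. HepG2 cells were transfected, exposed to chemicals for 24 h, and compared with DMSO using bidirectional fitting.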
As to `Nc1ccc(N=Nc2ccccc2)cc1`, the AC50 is 59.4 µM (active).
Regarding `O=C(O)C1C2CCC(O2)C1C(=O)O` (stereo not drawn), the compound was called inactive.
`O=C(Nc1ccccc1)c1ccccc1I`: the compound was called inactive.
For `CC(O)CCO` (stereo not drawn), the compound was called inactive.
Take `CC(C)(C)OOC(C)(C)CCC(C)(C)OOC(C)(C)C`: the AC50 was 161 µM (active).
With `O=C(Oc1ccc(Br)cc1)N1CCN2CCC1CC2`, the compound was classed as inactive.
On the same count and under the same terms, then `[O-][Cl+]O`, with “inactive”.
With `Nc1ccc(Cl)cc1N`, the compound was called inactive.
Take `COc1cc(C=O)cc2c1[C@H](COC(N)=O)[C@]1(OC(C)=O)ON2C[C@H]2[C@@H]1N2C(C)=O`: the compound was called inactive.
As to `Nc1ccc([N+](=O)[O-])cc1`, the call was inactive.
As for `OCCCBr`, the compound was classed as inactive.
On to `CNC(=O)Oc1cccc2c1OC(C)(C)C2`, for which the result was inactive.
For `N#CC(Br)(Br)C(N)=O`, the call was inactive.
On the same count and under the same terms, in the case of `Clc1ccc(C(c2ccc(Cl)cc2)C(Cl)Cl)cc1` it was “inactive”; in that of `Cc1ccc(N=C=O)cc1N=C=O`, “inactive”; in that of `c1ccc2c(c1)-c1cccc3cccc-2c13`, “inactive”.
For `ClC1=C(Cl)C2(Cl)C3C(Cl)C=CC3C1(Cl)C2(Cl)Cl` (stereo not drawn), the call was inactive.
Same read-out and setting: in the case of `COC(=O)c1ccccc1N` it was “inactive”; in that of `c1ccc(NNc2ccccc2)cc1`, “inactive”; in that of `c1ccc(C2CO2)cc1` (stereo not drawn), “inactive”.
The same measure, in the same setting: in the case of `c1ccc2c(c1)oc1ccccc12` it was “inactive”; in that of `O=Cc1ccco1`, “inactive”.
`CCC(C)c1ccc(O)cc1` (stereo not drawn): the AC50 is 100 µM (active).
Regarding `CCOc1cccc(C2(N3CCN(c4ccccc4)CC3)CCC(C)CC2)c1` (stereo not drawn), the outcome was inactive.
Take `COP(=S)(OC)SCN1C(=O)c2ccccc2C1=O`: the result was inactive.
Turning to `[Cl-].[Cl-].[Hg+2]`, the call was inactive.
In the case of `CCN(CC)N=O`, the result was inactive.
Same read-out and setting: then `O=C(N[C@H](c1ccccc1)[C@@H]1CN2CCC1CC2)c1c(Cl)ccc(C(F)(F)F)c1Cl`, with “inactive”.
